# Out of some 98,000 compounds screened, about 150 (0.15%) were called active. The list comes from a sample in which actives are over-represented; it also holds similar structures and randomly drawn compounds. Values without a mark were called inactive.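 How the source made its calls: active means growth inhibition above about 50% at one test dose (limit read from the data); inactive means the rest.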
# Test: growth inhibitors of wild-type E. coli, primary screen, strain BW25113, expanded library, OD600 (AID 710);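 further: growth measured after 20 h incubation at 37 °C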
# Conditions: OD600 absorbance, at 100 µM, hits give high values
row,SMILES,growth inhibition
1,ON=C1/C(=N\O)CC2(C/C1=N/O)OCCO2,57% (active)
2,Cc1ccc(C(c2nnnn2CS(=O)(=O)c2ccc(C)cc2)N2CCC(C)CC2)cc1 (stereo unspecified),-1%
3,O=C(Nc1nnc(-c2ccc(Cl)cc2)o1)c1ccccc1Br,57% (active)
4,CC(CN1CCOCC1)c1ccccc1 (stereo unspecified),4%
5,CC1(C)C2CCC1(C)C(OC(=O)CCn1ccnc1)C2 (stereo unspecified),6%
6,N=c1ccn(CC(=O)NC(N)=O)c2ccccc12,-4%
7,CSc1ccc(CCNC(=O)C2CCN(c3nnc(-n4cccc4)s3)CC2)cc1,-3%
8,O=C(NC(Nc1nc2ccc([N+](=O)[O-])cc2s1)(C(F)(F)F)C(F)(F)F)c1ccccc1,50% (active)
9,COc1ccc(-c2c(C(C)=O)c(C)nc3sc4c(=O)n(-c5ccc(C)cc5)nnc4c23)cc1,-14%
10,Cc1ccc(NC(=S)NC(=O)c2ccc(-c3ccccc3)cc2)c(C)c1,-9%
11,COc1ccc(C(=O)Nc2ccc(F)cc2F)cc1,10%
12,CCC1CCCCN1CCCNC(=O)C1CCC(Cn2c(=O)[nH]c3ccccc3c2=O)CC1 (stereo unspecified),4%
13,O=C(c1ccc2c(c1)OCO2)N1CCN(C(=O)c2ccco2)CC1,2%
14,COc1ccc(NC(=O)CSc2nc(N)c(-c3ccccc3)c(=O)[nH]2)cc1,-12%
15,COc1ccc(CN2CN(C(C)C)CSC2=S)cc1,38%
16,c1ccc2c(C[n+]3csc4ccccc43)cccc2c1,-14%
17,FC(F)(F)c1cccc(NC(=S)Nc2cccc(Cl)c2)c1,50% (active)
18,Cc1ccc(CNC(=O)C2CC(c3ccccc3[N+](=O)[O-])=NO2)o1 (stereo unspecified),0%
19,NC(N)=N/N=C/c1ccc(OCc2ccc(Cl)cc2Cl)cc1,97% (active)
20,Cc1ccc(S(=O)(=O)N(C)C2(C)CCS(=O)(=O)C2)cc1 (stereo unspecified),4%
21,CN1C2CCC1/C(=C\c1ccccc1Cl)C(=O)/C2=C\c1ccccc1Cl,-3%
22,CCOc1ccc(S(=O)(=O)Nc2ccc(S(=O)(=O)Nc3cc(OC)ccc3OC)cc2)cc1,-6%
23,COc1ccc(-n2nc(C(=O)NCC(=O)Nc3cccc(C)n3)c3ccccc3c2=O)cc1,-15%
24,CC(=O)c1c(C)n([O-])c2ccccc2[n+]1=O,100% (active)
25,COc1ccc(NC(=O)CSc2nc(NS(=O)(=O)c3ccc(C)cc3)cc(=O)[nH]2)cc1,-5%
26,Cc1ccc(-c2nc3ccccc3[nH]2)cc1NC(=O)c1sc2ccccc2c1Cl,-18%

row,SMILES,growth inhibition
1,c1ccc(COc2ccccc2CNCc2cccnc2)cc1,3%
2,CC(C)(C)c1ccc(OC2=CS(=O)(=O)c3ccccc32)cc1,-3%
3,C=CCOC(=O)C1=C(C)NC(SCC(=O)OCC)=C(C#N)C1c1ccc(C)cc1 (stereo unspecified),-10%
4,O=C(CCN1c2ccccc2Sc2ccccc21)Nc1ccccc1,-21%
5,C=CCn1c(-c2ccc3[nH]c(C)c(C)c3c2)n[nH]c1=S,2%
6,CN(C)C(=O)c1cc(Br)ccc1Cl,2%
7,COc1ccc(C(C#N)Nc2ccc(C)cc2)cc1 (stereo unspecified),3%
8,Cc1ccc(S(=O)(=O)N2CCC(C(=O)NCC3CCCO3)CC2)cc1 (stereo unspecified),-7%
9,N#C/C(=C1/CCCN1)c1ccccn1,3%
10,Cc1cccc(NC(=O)N(Cc2cc3cc(C)cc(C)c3[nH]c2=O)CC2COCCO2)c1 (stereo unspecified),-1%
11,COc1ccccc1CSc1nc2ccccc2[nH]1,8%
12,CCn1c(Cc2cccs2)nnc1SCC(=O)c1ccc(C)cc1,-2%
13,CCOC(=O)c1nc(C)n(-c2ccc(Cl)cc2Cl)n1,8%
14,CC(C)(C)c1cc2cccnc2n1Cc1ccccc1,9%
15,S=c1nccc(-c2cc(Cl)sc2Cl)[nH]1,3%
16,COC(=O)[C@@H](NC(=O)Nc1cc(Cl)ccc1C)C(C)C,2%
17,O=C(CSc1nnc(-c2cccs2)n1Cc1ccccc1)N1CCc2ccccc2C1,-18%
18,CSc1ccccc1C(=O)Nc1cccc(C(C)=O)c1,-4%
19,Cc1nnc(NC(=O)Nc2ccc(Cl)c(Cl)c2)s1,-9%
20,CC12c3ccccc3C(c3ccccc31)C1C(=O)N(Cc3cccnc3)C(=O)C12 (stereo unspecified),-1%
21,O=C(Cc1ccccc1)N/N=C/c1ccc(Cl)cc1Cl,1%
22,CC1(C)Cc2nc3sc4c(SCC(=O)NC(c5ccccc5)c5ccccc5)ncnc4c3cc2CO1,-10%
23,Cc1cc(C)c(S(=O)(=O)N2C=CC(C(F)(F)F)=NCC2)c(C)c1,7%
24,COc1cc(/C=C2\SC(=S)N(Nc3ncc(C(F)(F)F)cc3Cl)C2=O)cc(OC)c1OC,-7%
25,N/C(=N\OC(=O)Nc1ccc(Cl)c(Cl)c1)c1ncc(C(F)(F)F)cc1Cl,8%
26,COc1ccc([N+](=O)[O-])cc1C1NN=C(c2cccc3ccccc23)S1 (stereo unspecified),3%

row,SMILES,growth inhibition
1,COC(=O)C(NC(=O)c1ccc(OC)cc1)(Nc1ncc(S(=O)(=O)c2ccc([N+](=O)[O-])cc2)s1)C(F)(F)F (stereo unspecified),-3%
2,Cc1ccn(C(CC(=O)c2ccc(Br)cc2)C(=O)O)n1 (stereo unspecified),8%
3,FC(F)(F)c1ccc2nnc(-c3c(Cl)cccc3Cl)n2c1,-2%
4,Cc1ccc(-c2nnc(-n3nnc4ccccc43)c3ccccc23)cc1,-7%
5,O=C(CC12CC3CC(CC(C3)C1)C2)Nc1ccc2c(c1)COC2=O,-1%
6,CCc1cc(C(c2ccccc2OC)N2CCOCC2)c(NC(=O)c2ccccc2)s1 (stereo unspecified),-3%
7,O=C(c1ccccc1)C(Cn1cncn1)C(Sc1ccccc1)c1ccccc1 (stereo unspecified),-9%
8,O=C(NC1(C(F)(F)F)NC(=O)N(Cc2cccnc2)C1=O)c1ccccc1Cl (stereo unspecified),-1%
9,CCCNC(=O)c1ccccc1NC(=O)CSCc1ccc(OC)cc1,0%
10,Cn1sc(NC(=O)c2ccccc2)nc1=O,-5%
11,COC(=O)c1c(CCl)noc1C(=O)NC(C)C,1%
12,N=c1c2c(-c3ccccc3)c(-c3ccccc3)n(Cc3ccccc3)c2ncn1CCCO,13%
13,COC(=O)CNS(=O)(=O)c1ccc(OC)cc1,1%
14,CSC1=N/C(=C\c2ccc3c(c2)OCO3)C(=O)S1,-11%
15,COc1cc(CNCc2cccs2)cc(Br)c1OC,5%
16,Cc1nnc(SCC(=O)NC2CCCC2)s1,-2%
17,O=C(CNC(=O)c1ccccc1)NCC(=O)OCc1ccc(Cl)cc1,1%
18,O=C(N/N=C/C=C/c1ccccc1)C1CC1(c1ccccc1)c1ccccc1 (stereo unspecified),-15%
19,O/N=C1\CC2(Cc3nonc31)OCCO2,-4%
20,Cn1ncc(Br)c1C(=O)NCc1cccs1,5%
21,CCCCc1nc(NCCN)c(C#N)c2c1CSC(C)(C)C2,33%
22,CCNc1nc(N)nc(-c2cc(Cl)ccc2OC)n1,4%
23,Cc1ccc2nc(SCc3nnc(-c4ccccc4[N+](=O)[O-])o3)c(C#N)cc2c1,-15%
24,O=C1/C(=C/c2cccs2)CCc2ccccc21,7%
25,Cc1cc(C)cc(OCC(=O)Nc2nc3ccc([N+](=O)[O-])cc3s2)c1,-14%
26,COc1ccc(-c2nn(C)c(=O)c3ccccc23)cc1NC(=O)COc1ccccc1,2%

row,SMILES,growth inhibition
1,CC(Sc1nnc(Cc2ccc([N+](=O)[O-])cc2)o1)C(N)=O (stereo unspecified),2%
2,Cc1n[nH]c(=S)n1/N=C/c1ccc(Br)o1,-6%
3,COC(=O)CNC(c1ccccc1Cl)c1cc(Br)ccc1NC(=O)CCN1CCOCC1 (stereo unspecified),-3%
4,COc1ccc(NC(=O)CC2COc3ccccc3O2)c(OC)c1 (stereo unspecified),7%
5,CC(=O)Nc1ccc(N2C(=O)CCC2=O)cc1C,0%
6,Cc1ccc(Cc2c(C)nc3nc(SCC(=O)NCCN4CCOCC4)nn3c2C)cc1,-9%
7,Cc1cccn2c(=O)c(/C=C(\C#N)S(=O)(=O)c3ccc(Cl)cc3)c(N3CCC(C(N)=O)CC3)nc12,0%
8,O=C(NCc1cccnc1)c1cccnc1Sc1ccc(Cl)cc1,10%
9,CC(=O)N1CCN(C(=O)Nc2cccc(C(F)(F)F)c2)CC1,17%
10,CC(C)c1ccc(C(=O)NCCCc2ccccc2)cc1,1%
11,CCOc1ccc(OCC)c(-c2c(=O)n(OCc3ccc(Cl)cc3)c3ccccc3[n+]2[O-])c1,-15%
12,CSc1ccc(C#N)cc1NC(=O)c1cccc(Cl)c1,-8%
13,CN(C(=O)CC(NC(=O)c1ccccc1)(c1ccccc1)c1ccccc1)c1ccccc1,-17%
14,CCOC(=O)CN(Cc1ccc(OC)c(OC)c1)S(=O)(=O)c1ccc(OC)cc1,0%
15,CCOc1ccccc1C(=O)NCCCn1ccnc1,10%
16,COc1ccc(N2CCN(C(=O)CCc3nc(-c4ccc(C)cc4)no3)CC2)cc1,-5%
17,C=CCn1c(SCC(=O)/C(C#N)=C(\C)N)nc2sc(C)c(C)c2c1=O,-6%
18,COC(=O)CNS(=O)(=O)c1ccc(Cc2ccc(S(=O)(=O)NCC(=O)OC)cc2)cc1,50% (active)
19,CC(C)NC(=O)C(=O)N/N=C/c1ccco1,0%
20,CCC(=O)Nc1ccc(S(=O)(=O)NCC2CCCO2)cc1 (stereo unspecified),3%
21,O=C(NC1CCN(C(=S)NCc2ccco2)CC1)c1ccc(F)cc1,-4%
22,CC(C)C(=O)Nc1cccc(NC(=S)NC(=O)C(c2ccccc2)c2ccccc2)c1,-13%
23,COC(=O)c1sc2ncccc2c1OCc1ccc(Cl)cc1Cl,-14%

# Source: PubChem BioAssay AID710 (SRMLSC, 2007)
